Assay results taken from PubChem BioAssay AID1159580 (chemical genetic matrix, 2015).
Among all 5,500 compounds or so, about 2,000 (36%) were called active. Inconclusive results (about 18%) are left out. No stated cut-off is given here; in the data, active means normalized growth mostly below about 0.91 (no sharp cut-off); inconclusive means no clear call, values can overlap the other calls; inactive means mostly above about 0.92. The list shows a part of the results.

Assay: chemical genetic growth profiling, strain panel (AID 1159580);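 further: tested at 20 µM; growth read once vehicle control cultures reached saturation at 30 °C; 1 = growth at the plate median or of vehicle wells; lower values mean less growth of the strain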
Details: growth OD
[1] = S. cerevisiae deletion strains, locus YAR019C, strain CDC15, active compounds read low
[2] = S. cerevisiae deletion strains, locus YBL105C, strain PKC1, active compounds read low
[3] = S. cerevisiae deletion strains, locus YBR135W, strain CKS1, active compounds read low
[4] = S. cerevisiae deletion strains, locus YBR136W, strain MEC1, active compounds read low
[5] = S. cerevisiae deletion strains, locus YBR160W, strain CDC28, active compounds read low
[6] = S. cerevisiae deletion strains, locus YDL017W, strain CDC7, active compounds read low
[7] = S. cerevisiae deletion strains, locus YDL028C, strain MPS1, active compounds read low
[8] = S. cerevisiae deletion strains, locus YDL101C, strain DUN1, active compounds read low
[9] = S. cerevisiae deletion strains, locus YDL108W, strain KIN28, active compounds read low
[10] = S. cerevisiae deletion strains, locus YDL132W, strain cdc53, active compounds read low
[11] = S. cerevisiae deletion strains, locus YDL214C, strain PRR2, active compounds read low
[12] = S. cerevisiae deletion strains, locus YDR052C, strain DBF4, active compounds read low
[13] = S. cerevisiae deletion strains, locus YDR054C, strain cdc34, active compounds read low
[14] = S. cerevisiae deletion strains, locus YDR226W, strain ADK1, active compounds read low
[15] = S. cerevisiae deletion strains, locus YDR477W, strain SNF1, active compounds read low
[16] = S. cerevisiae deletion strains, locus YER123W, strain YCK3, active compounds read low
[17] = S. cerevisiae deletion strains, locus YER133W, strain GLC7, active compounds read low
[18] = S. cerevisiae deletion strains, locus YFL009W, strain cdc4, active compounds read low
[19] = S. cerevisiae deletion strains, locus YFL029C, strain CAK1, active compounds read low
[20] = S. cerevisiae deletion strains, locus YFR003C, strain YPI1, active compounds read low
[21] = S. cerevisiae deletion strains, locus YFR019W, strain FAB1, active compounds read low
[22] = S. cerevisiae deletion strains, locus YFR028C, strain CDC14, active compounds read low
[23] = S. cerevisiae deletion strains, locus YGR040W, strain KSS1, active compounds read low
[24] = S. cerevisiae deletion strains, locus YGR052W, strain FMP48, active compounds read low
[25] = S. cerevisiae deletion strains, locus YGR092W, strain DBF2, active compounds read low
[26] = S. cerevisiae deletion strains, locus YHR030C, strain SLT2, active compounds read low
[27] = S. cerevisiae deletion strains, locus YHR079C, strain IRE1, active compounds read low
[28] = S. cerevisiae deletion strains, locus YHR082C, strain KSP1, active compounds read low
[29] = S. cerevisiae deletion strains, locus YHR205W, strain SCH9, active compounds read low
[30] = S. cerevisiae deletion strains, locus YIL147C, strain SLN1, active compounds read low
[31] = S. cerevisiae deletion strains, locus YJL095W, strain BCK1, active compounds read low
[32] = S. cerevisiae deletion strains, locus YJL128C, strain PBS2, active compounds read low
[33] = S. cerevisiae deletion strains, locus YJL157C, strain FAR1, active compounds read low
[34] = S. cerevisiae deletion strains, locus YJR016C, strain ILV3, active compounds read low
[35] = S. cerevisiae deletion strains, locus YJR066W, strain TOR1 (second series), active compounds read low
[36] = S. cerevisiae deletion strains, locus YJR066W, strain TOR1, active compounds read low
[37] = S. cerevisiae deletion strains, locus YKL048C, strain ELM1, active compounds read low
[38] = S. cerevisiae deletion strains, locus YKL067W, strain YNK1, active compounds read low
[39] = S. cerevisiae deletion strains, locus YKL101W, strain HSL1, active compounds read low
[40] = S. cerevisiae deletion strains, locus YKL193C, strain SDS22, active compounds read low
[41] = S. cerevisiae deletion strains, locus YKL203C, strain TOR2, active compounds read low
[42] = S. cerevisiae deletion strains, locus YLR113W, strain HOG1, active compounds read low
[43] = S. cerevisiae deletion strains, locus YLR133W, strain CKI1, active compounds read low
[44] = S. cerevisiae deletion strains, locus YLR403W, strain SFP1, active compounds read low
[45] = S. cerevisiae deletion strains, locus YML070W, strain DAK1, active compounds read low
[46] = S. cerevisiae deletion strains, locus YMR001C, strain CDC5, active compounds read low
[47] = S. cerevisiae deletion strains, locus YMR205C, strain PFK2 (second series), active compounds read low
[48] = S. cerevisiae deletion strains, locus YMR277W, strain FCP1, active compounds read low
[49] = S. cerevisiae deletion strains, locus YNL006W, strain LST8, active compounds read low
[50] = S. cerevisiae deletion strains, locus YNL020C, strain ARK1, active compounds read low
[51] = S. cerevisiae deletion strains, locus YNL161W, strain CBK1, active compounds read low
[52] = S. cerevisiae deletion strains, locus YNL183C, strain NPR1, active compounds read low
[53] = S. cerevisiae deletion strains, locus YNL207W, strain RIO2, active compounds read low
[54] = S. cerevisiae deletion strains, locus YNL222W, strain SSU72, active compounds read low
[55] = S. cerevisiae deletion strains, locus YNL307C, strain MCK1 (second series), active compounds read low
[56] = S. cerevisiae deletion strains, locus YOL078W, strain AVO1, active compounds read low
[57] = S. cerevisiae deletion strains, locus YOL136C, strain PFK27, active compounds read low
[58] = S. cerevisiae deletion strains, locus YOR061W, strain CKA2, active compounds read low
[59] = S. cerevisiae deletion strains, locus YOR119C, strain RIO1, active compounds read low
[60] = S. cerevisiae deletion strains, locus YOR231W, strain MKK1, active compounds read low
[61] = S. cerevisiae deletion strains, locus YOR329C, strain SCD5, active compounds read low
[62] = S. cerevisiae deletion strains, locus YPL031C, strain PHO85, active compounds read low
[63] = S. cerevisiae deletion strains, locus YPL153C, strain RAD53, active compounds read low
[64] = S. cerevisiae deletion strains, locus YPL204W, strain HRR25, active compounds read low
[65] = S. cerevisiae deletion strains, locus YPL209C, strain IPL1, active compounds read low
[66] = S. cerevisiae deletion strains, locus YPL256C, strain CLN2, active compounds read low
[67] = S. cerevisiae deletion strains, locus YPR025C, strain CCL1, active compounds read low
[68] = S. cerevisiae deletion strains, locus YPR106W, strain ISR1, active compounds read low
[69] = S. cerevisiae deletion strains, locus YPR111W, strain DBF20, active compounds read low
[70] = S. cerevisiae deletion strains, strain NNK1, active compounds read low
[71] = S. cerevisiae deletion strains, strain TSCII, active compounds read low
[72] = S. cerevisiae deletion strains, locus YAL013W, strain DEP1, active compounds read low
[73] = S. cerevisiae deletion strains, locus YBR229C, strain ROT2, active compounds read low
[74] = S. cerevisiae deletion strains, locus YDR150W, strain NUM1, active compounds read low
[75] = S. cerevisiae deletion strains, locus YEL061C, strain CIN8, active compounds read low
[76] = S. cerevisiae deletion strains, locus YGR078C, strain PAC10, active compounds read low
[77] = S. cerevisiae deletion strains, locus YHR087W, strain rtc3, active compounds read low
[78] = S. cerevisiae deletion strains, locus YJR043C, strain POL32, active compounds read low
[79] = S. cerevisiae deletion strains, locus YJR075W, strain HOC1, active compounds read low
[80] = S. cerevisiae deletion strains, locus YKL190W, strain CNB1, active compounds read low
[81] = S. cerevisiae deletion strains, locus YLR039C, strain RIC1, active compounds read low
[82] = S. cerevisiae deletion strains, locus YLR058C, strain SHM2 (second series), active compounds read low
[83] = S. cerevisiae deletion strains, locus YLR085C, strain ARP6, active compounds read low
[84] = S. cerevisiae deletion strains, locus YLR262C, strain YPT6, active compounds read low
[85] = S. cerevisiae deletion strains, locus YML094W, strain GIM5, active compounds read low
[86] = S. cerevisiae deletion strains, locus YMR219W, strain ESC1, active compounds read low
[87] = S. cerevisiae deletion strains, locus YMR263W, strain SAP30, active compounds read low
[88] = S. cerevisiae deletion strains, locus YNL153C, strain GIM3, active compounds read low
[89] = S. cerevisiae deletion strains, locus YNL298W, strain CLA4 (second series), active compounds read low
[90] = S. cerevisiae deletion strains, locus YNL322C, strain KRE1, active compounds read low
[91] = S. cerevisiae deletion strains, locus YNR030W, strain Alg12, active compounds read low
[92] = S. cerevisiae deletion strains, locus YPL055C, strain LGE1, active compounds read low
[93] = S. cerevisiae deletion strains, locus YPL241C, strain CIN2, active compounds read low
[94] = S. cerevisiae deletion strains, locus YPR135W, strain CTF4, active compounds read low
[95] = S. cerevisiae strains, strain wild type, active compounds read low

Measured: normalized growth

O=C(NCc1cccs1)c1csc(Cc2c(Cl)cccc2Cl)n1
inactive: [1] 0.986 | [2] 0.969 | [3] 0.972 | [4] 0.995 | [5] 0.979 | [6] 0.987 | [7] 0.969 | [8] 0.981 | [9] 0.987 | [10] 0.978 | [11] 0.992 | [12] 0.996 | [13] 0.971 | [14] 0.971 | [15] 0.978 | [16] 0.985 | [17] 0.996 | [18] 0.957 | [19] 0.98 | [20] 0.991 | [21] 0.988 | [22] 0.982 | [23] 0.994 | [24] 1.06 | [25] 0.95 | [26] 0.924 | [27] 0.992 | [28] 1.02 | [29] 0.988 | [30] 0.985 | [31] 1.01 | [32] 0.937 | [33] 0.998 | [34] 0.99 | [35] 0.98 | [36] 0.956 | [37] 1 | [38] 0.996 | [39] 1 | [40] 0.99 | [41] 1.07 | [42] 0.981 | [43] 0.99 | [44] 0.994 | [45] 1 | [46] 0.986 | [47] 1.01 | [48] 0.982 | [49] 0.987 | [50] 1.01 | [51] 0.994 | [52] 1.07 | [53] 0.981 | [54] 0.983 | [55] 1.01 | [56] 0.991 | [57] 1.01 | [58] 0.992 | [59] 1.03 | [60] 0.988 | [61] 0.985 | [62] 0.988 | [63] 0.994 | [64] 1 | [65] 0.988 | [66] 0.985 | [67] 0.982 | [68] 0.968 | [69] 0.965 | [70] 0.977 | [71] 0.986

O=C(NNC(=O)c1csc(-c2cccs2)n1)c1ccc(C(F)(F)F)cc1
inactive: [1] 0.972 | [2] 0.967 | [3] 0.955 | [4] 0.979 | [5] 0.965 | [6] 0.961 | [7] 0.958 | [9] 0.972 | [10] 0.946 | [12] 0.964 | [13] 0.961 | [14] 0.967 | [16] 0.75 | [17] 0.863 | [18] 0.967 | [19] 0.959 | [20] 0.964 | [21] 0.99 | [22] 0.949 | [23] 0.832 | [24] 0.779 | [28] 0.838 | [29] 0.695 | [30] 0.973 | [32] 0.948 | [34] 0.969 | [36] 0.486 | [37] 0.91 | [40] 0.963 | [41] 0.913 | [44] 0.884 | [45] 0.887 | [46] 0.949 | [48] 0.957 | [49] 0.96 | [51] 0.959 | [53] 0.955 | [54] 0.963 | [56] 0.966 | [57] 0.805 | [58] 0.821 | [59] 0.877 | [61] 0.959 | [64] 0.723 | [65] 0.964 | [67] 0.954 | [68] 0.959 | [69] 0.974 | [70] 0.974 | [71] 0.943
active: [8] 0.901 | [11] 0.657 | [15] 0.572 | [25] 0.154 | [26] 0.198 | [27] 0.181 | [31] 0.345 | [33] 0.612 | [35] 0.14 | [38] 0.713 | [39] 0.59 | [42] 0.677 | [43] 0.592 | [47] 0.666 | [50] 0.492 | [52] 0.5 | [55] 0.286 | [60] 0.29 | [62] 0.512 | [63] 0.57 | [66] 0.558

CC(=O)c1csc(-c2ccc(C(F)(F)F)cc2)n1
active: [83] 0.762 | [93] 0.841
inactive: [72] 0.947 | [73] 0.965 | [8] 0.977 | [74] 0.977 | [75] 0.967 | [76] 0.949 | [26] 0.761 | [77] 0.964 | [78] 0.988 | [79] 0.928 | [80] 0.994 | [81] 0.882 | [82] 0.955 | [84] 0.943 | [85] 0.898 | [86] 0.977 | [87] 0.979 | S. cerevisiae deletion strains, locus YNL128W, strain TEP1, active compounds read low 0.99 | [88] 0.954 | [89] 0.911 | [90] 0.971 | [91] 0.943 | [92] 0.892 | [94] 0.658 | [95] 0.997

FC(F)(F)c1ccc(-c2nc(-c3ccc4c(c3)OCCCO4)cs2)cc1
inactive: [72] 1.03 | [73] 1.01 | S. cerevisiae deletion strains, locus YCL061C, strain MRC1, active compounds read low 0.99 | [8] 0.965 | S. cerevisiae deletion strains, locus YDL134C, strain PPH21, active compounds read low 1 | [74] 1.01 | [75] 1.01 | [76] 1.01 | S. cerevisiae deletion strains, locus YGR229C, strain SMI1, active compounds read low 1.01 | [26] 1.05 | [77] 1.03 | [78] 0.997 | [79] 1.02 | [80] 1.01 | [81] 1.07 | [82] 0.998 | [83] 1.1 | [84] 1.02 | [85] 1.04 | [86] 1.01 | [87] 0.988 | S. cerevisiae deletion strains, locus YMR307W, strain GAS1, active compounds read low 0.987 | [88] 0.992 | [89] 1.02 | [90] 1.01 | [91] 1.01 | [92] 1.06 | [93] 1.03 | [94] 1.27 | [95] 1.01
